An excerpt weighted towards active compounds, which were near 11% of everything screened.
hNpr1 antagonist – blocks ANP-stimulated signaling of human Npr1 receptor; Potency, µM (doses to about 46.3 µM), for inactives: top-dose activity change, negative = inhibition, hits mostly inhibitors; actives 1.6% (n = 76,000); P16066; HEK293 hNpr1 GloSensor cGMP, ANP-stimulated luminescence; AID 1347048; calls by dose curve; further: nearly all actives have a fitted effect of over 60% in size
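HEK293 cells stably expressing human Npr1 and cGMP GloSensor pGS-40F, loaded 2 h with 2% GloSensor reagent, given compound 30 min at room temperature. Luminescence read before and 20 min after 0.1 nM hNppA.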
3T3 cytotox – NIH 3T3 cell cytotoxicity; NIH 3T3 viability, CellTiter-Glo ATP luminescence, 48-72 h; Potency, µM (doses to about 96.7 µM), for the others: top-dose activity change, negative = cytotoxicity, actives largely listed as inhibitors; actives 4.3% (n = 94,000); further: nearly all actives have a fitted effect of over 55% in size
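First NIH 3T3 cells are plated at 400 cells/well; next compound is pinned in; then plates incubate 48 or 72 hr at 37 °C; finally CellTiter-Glo is added and luminescence read after 10 min.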
HEK cytotox – cytotoxic compounds in HEK 293 cells; Potency, µM (titrated, usually from 115 µM), without a hit: at the highest dose activity change, negative = cytotoxicity, most hits filed as inhibitors; AID 1345083; actives 6.6% (n = 94,000); HEK 293 viability, ATP luminescence (CellTiter-Glo), 48-72 h; further: nearly all actives have a fitted effect of over 60% in size
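HEK 293 cells seeded at 250 cells/well were exposed to compound for 48 or 72 hr at 37 degree Celsius. Viability taken as ATP content by CellTiter-Glo luminescence.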
Luciferase inh – Photinus pyralis luciferase inhibition | P08659 | Potency, µM (titrated, usually from 115 µM), hits mostly inhibitors | purified P. pyralis luciferase, luminescence, biochemical | actives 2.5% (n = 76,000); further: nearly all actives have a fitted effect of over 65% in size
Target sequence (P08659 whole entry, looked up): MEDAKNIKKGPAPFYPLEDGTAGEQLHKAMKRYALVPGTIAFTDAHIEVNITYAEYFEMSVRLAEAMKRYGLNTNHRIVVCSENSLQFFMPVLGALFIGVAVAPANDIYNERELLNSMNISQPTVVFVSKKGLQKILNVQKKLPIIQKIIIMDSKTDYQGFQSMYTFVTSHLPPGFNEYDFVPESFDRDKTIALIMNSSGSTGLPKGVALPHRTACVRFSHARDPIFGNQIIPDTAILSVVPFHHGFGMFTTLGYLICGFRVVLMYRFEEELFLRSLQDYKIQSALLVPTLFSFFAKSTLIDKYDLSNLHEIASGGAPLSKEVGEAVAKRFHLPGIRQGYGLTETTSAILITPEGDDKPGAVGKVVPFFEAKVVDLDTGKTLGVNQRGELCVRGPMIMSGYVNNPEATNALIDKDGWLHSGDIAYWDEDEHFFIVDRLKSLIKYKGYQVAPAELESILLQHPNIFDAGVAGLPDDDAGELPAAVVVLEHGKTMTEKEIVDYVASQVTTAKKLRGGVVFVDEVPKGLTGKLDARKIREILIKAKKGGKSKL
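FLuc 10nM, D-luciferin 10uM, ATP 10uM, Mg acetate 10mM, Tris acetate pH 7.5, Tween/BSA; cpd qHTS; enzyme added last; CCD luminescence.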
* = called active by the depositor; i = inactive; ? = inconclusive; / = no result shown; [ ] = remark or other dose. Unless noted, the call rests on the fitted dose curve; in most records, active means well fitted curve in the direction sought with a large enough effect; inconclusive means small, poorly fitted or top-dose-only effect, or another doubt; inactive means no such curve, though single readings can be large; an effect the other way counts as inactive or inconclusive. On the % scale 0 is the no-effect control and ±100 the full control effect; potency means the concentration at half of the fitted maximal effect.

SMILES	hNpr1 antagonist	3T3 cytotox	HEK cytotox	Luciferase inh
CC(=O)Nc1cccc(-c2ccc3c(n2)CN(Cc2nc4ccccc4s2)C(=O)CO3)c1	-6.6%	?	?	?
COc1cccc(CCC2CCCN(C(=O)c3ccoc3C)C2)c1 (stereo not drawn)	-1.7%	?	31.6µM*	i
Clc1ccccc1C1(c2ccnc(C3CCCC3)n2)CCNCC1	-15.6%	31.6µM*	?	i
CCN1c2cc(C(=O)Nc3ccc(Oc4ccccc4)cc3)ccc2C(=O)N2CCCCC21 (stereo not drawn)	-8.9%	31.6µM*	?	i
CC(c1ccccc1)N1CCN(c2cccc(CN(C)[S+](C)(=O)[O-])c2F)CC1 (stereo not drawn)	/	?	79.4µM*	/
O=C(c1ccc(F)cc1)N1CCC2(CC1)CC(N(Cc1ccccc1)C1CC1)CCO2 (stereo not drawn)	-21.1%	?	?	i
Cc1nc(N2CCN(C(=O)c3ccc(C(C)(C)C)cc3)CC2)cc(C(F)(F)F)n1	?	?	?	i
O=C(N[C@H]1CCN2C(=O)c3cc(Br)ccc3NC(=O)[C@@H]2C1)c1ccco1	2.4%[70.6 µM]	89.1µM*	?	i
c1cncc(CN2CCNc3cc(-c4cn[nH]c4)ncc3C2)c1	-0.8%[70.6 µM]	i	?	?
CCOC(=O)C1CCN(C(=O)C2CCc3nnc(CNC(C)=O)n32)CC1 (stereo not drawn)	/	-8.6%	-5.5%	/
CN1CCC(Cn2ccc3c(N4CCOCC4)nc(-c4ccc5cn[nH]c5c4)cc32)CC1	1.6%[70.6 µM]	39.8µM*	100µM*	i
COCCN(C)Cc1nc(Cc2ccccc2Cl)no1	3.3%	2.1%	i	i
O=C(NCc1ccccc1)O[C@H]1COCCN(c2nc3ccccc3s2)C1	4.9%[70.6 µM]	?	?	i
Cc1nnc(-c2cc(-c3cnn(C)c3)ccn2)n1C1CCCCC1	-0.4%[70.6 µM]	?	2.2%[172 µM]	i
COc1ccc(Cc2nnc3ccc(C(=O)NCC(F)(F)F)cn23)cc1	/	-22.8%	1.6%	/
Cc1nc(CCC(=O)N2CCn3nc(C(=O)Nc4ccccc4)cc3C2)n[nH]1	-1.1%	-7.3%	-23.4%	28.2µM*
CCc1cccc(NC(=O)c2ccc3c(c2)N(CC)C2CCCCCN2C3=O)c1 (stereo not drawn)	1.7%	?	31.6µM*	i
O=C(COc1ccccc1)N1CCC(c2n[nH]c(=O)n2Cc2ccc(F)cc2)CC1	0.0%	28.2µM*	?	i
C[C@H]1[C@@H]2[C@@H](O)C([C@H](C)C(=O)NCc3ccc(F)cc3)CC[C@@]2(C)CC[C@@H]1NC(=O)c1cnccn1 (stereo partly drawn)	1.0%	-21.9%	-29.4%	i
COC(=O)CNC(=O)C1CCN(C(=O)c2ccc(-c3cncnc3)cc2)CC1	/	0.0%	-0.5%	/
CCn1cc(Cl)c(C(=O)N2CCc3c(nc(-c4ccccc4)[nH]c3=O)C2)n1	-5.1%	?	?	i
O=C(c1cccc(Cl)c1)N1CCCC(C(=O)N2CCCC(c3nc4ncccc4[nH]3)C2)C1 (stereo not drawn)	/	-23.9%	-9.8%	/
COc1ccc(CNC(=O)O[C@H]2COCCN(c3nc4ccccc4s3)C2)cc1	-0.6%[70.6 µM]	?	89.1µM*	i
Cc1noc(-c2ccc3c(c2)OCO3)c1C(=O)NC(C)CCc1ccccc1 (stereo not drawn)	-15.0%	?	44.7µM*	i
O=C(c1ccccc1F)N1CCN(c2cc(-c3ccc(F)cc3)[nH]n2)CC1	?	?	?	i
SMILES	hNpr1 antagonist	3T3 cytotox	HEK cytotox	Luciferase inh
COC(=O)[C@@H]1Cc2c([nH]c3ccccc23)[C@H]2C[C@@H](NCCN3CCOCC3)C[C@@H](c3ccc(F)c(F)c3)N21	-18.7%	28.2µM*	?	i
CC(C)c1nc2c(c(-c3ccc(Cl)cc3)n1)CCN(C(=O)c1ccccc1F)CC2	/	-18.4%	?	/
Cc1noc2c(NC3CCN(C)CC3)cc(-c3ccccc3)nc12	0.6%[70.6 µM]	?	100µM*	i
Cc1ccc(C(=O)NC2CCN(Cc3cccc(-c4cccc(C)c4)c3)CC2)cc1	/	31.6µM*	39.8µM*	/
O=C1COc2ccc(-c3cc(F)cc(F)c3)nc2CN1Cc1ccccc1F	1.3%[70.6 µM]	?	89.1µM*	i
CN(C)c1cccc(-c2cnc(Nc3cccnc3)c3c2CCO3)c1	?	50.1µM*	63.1µM*	39.8µM*
Cc1nc2c(c(N3CCCC(COc4cccc(F)c4)C3)n1)CCNCC2 (stereo not drawn)	-5.2%	?	22.4µM*	i
CCOC(=O)[C@@H]1[C@@H](O)C(=O)NC12CCN(C(=O)c1ccc(Cl)cc1)CC2	/	?	-18.6%	/
CCn1ccc(C(=O)N2CCCC(Cn3c(C)cnc3C3CC3)C2)n1 (stereo not drawn)	/	-8.0%	-7.5%	/
O=C(O)c1ccc(CN2CC(COc3ccccc3)C3(C2)CN(c2ccccc2)C3)cc1 (stereo not drawn)	-21.6%[70.6 µM]	-21.6%[138 µM]	?	i
COc1ncccc1-c1cnc2[nH]cc(CC(=O)Nc3ccccn3)c2c1	?	?	?	i
Cc1ccc(CN2CCC3(CC2)CNc2ccccc2[S+](=O)([O-])N3)cc1	6.4%	?	?	i
CC(=O)Nc1ccc(S(=O)(=O)N[C@H]2CO[C@H]3[C@@H]2OC[C@@H]3n2nnnc2Oc2ccc3c(c2)OCO3)cc1	-7.3%	-0.8%	-11.5%	i
COCCNC(=O)c1nc(-c2ccccc2)c2ccccn12	6.9%[70.6 µM]	?	100µM*	i
O=C(NCc1cccs1)c1cc(-c2cccs2)c2cccn2n1	/	?	50.1µM*	/
C=CCCC(=O)N1C[C@@H](C(=O)OCC)[C@@H]2Oc3c(C)cccc3[C@@H]21	/	?	-15.9%	/
CCOCCNC(=O)C1CCCN1Cc1cccc(-c2ccc(C)c(Cl)c2)c1 (stereo not drawn)	/	14.1µM*	?	/
O=C(c1cccs1)N1CCCCCC1c1nc(C2CC2)no1 (stereo not drawn)	-10.9%	?	-20.0%	i
O=C(Nc1cccc(F)c1)C1CCCN(Cc2cccc(-c3cccs3)c2)C1 (stereo not drawn)	/	?	31.6µM*	/
O=C1Cc2c(-c3ccccc3)n[nH]c2CN1CC1CCOCC1	-9.3%[70.6 µM]	50.1µM*	1.5%[172 µM]	i
COC(=O)[C@@H]1Cc2c([nH]c3ccccc23)[C@H]2C[C@@H](NCCN3CCOCC3)C[C@@H](c3ccc(C(F)(F)F)cc3)N21	?	14.1µM*	7.94µM*	i
NC(=O)N1CCCC(C(=O)N2CCN(c3nsc4ccccc34)CC2)C1 (stereo not drawn)	0.9%	?	25.1µM*	i
O=C1Nc2ccccc2CC12CCCN(Cc1ccc(F)cc1)C2 (stereo not drawn)	/	-13.8%	?	/
Cn1c(CO[C@H]2CN(Cc3ccc4c(c3)OCCO4)C[C@H]2F)nc2ccccc21	-10.0%[70.6 µM]	89.1µM*	?	i
